# Laboratory results from PubChem BioAssay AID1224897 (Sanford-Burnham Center for Chemical Genomics, 2016).
# The list shows a part of the results. Activity calls are given as the source filed them. The rule behind the calls is not given here.
# Target: Hepatocyte nuclear factor 4-alpha (Homo sapiens) (UniProt P41235)
# Assay: change in HNF4A binding to DNA, retest, confirmation, biochemical, fluorescence polarization, FITC-DNA (AID 1224897)
# Settings: 1 h, at 12.5 µM, stronger effect = higher value
# Chain of Hepatocyte nuclear factor 4-alpha (Homo sapiens) (P41235 whole entry, looked up): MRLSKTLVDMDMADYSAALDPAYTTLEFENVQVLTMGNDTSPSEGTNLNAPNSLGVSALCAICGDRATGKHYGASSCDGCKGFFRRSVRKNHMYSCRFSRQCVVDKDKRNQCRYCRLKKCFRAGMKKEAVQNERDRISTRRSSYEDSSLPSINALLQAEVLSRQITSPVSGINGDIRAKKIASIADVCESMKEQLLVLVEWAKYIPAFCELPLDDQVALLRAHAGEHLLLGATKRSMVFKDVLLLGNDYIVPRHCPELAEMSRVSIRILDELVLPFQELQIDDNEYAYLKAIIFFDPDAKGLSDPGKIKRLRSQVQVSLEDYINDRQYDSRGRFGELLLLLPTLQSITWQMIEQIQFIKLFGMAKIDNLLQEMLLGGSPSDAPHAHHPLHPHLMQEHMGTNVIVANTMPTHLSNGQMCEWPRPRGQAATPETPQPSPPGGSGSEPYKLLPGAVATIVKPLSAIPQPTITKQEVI
smiles,measurement,value
COc1ccccc1N=Nc1c(O)[nH]c(=S)[nH]c1=O,activity change,112% (active)
